# Source: PubChem BioAssay
# Pol iota inh – blocks human DNA polymerase iota activity; Pol iota fluorescent replication assay, 10 min; AID 588590; Potency, µM (doses to about 115 µM), actives largely listed as inhibitors; 390,000 tested, 1% active
#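 Pol iota at 10 nM preincubated 15 min with compounds at room temperature; reaction started with fluorescent substrate, 50 nM final. Fluorescence read kinetically at 0 and 10 min; buffer-only wells as negative control.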
# WRN inhibitor – WRN helicase (human) inhibition | 360,000 tested, 0.46% active | WRN helicase unwinding, fluorescent forked duplex, kinetic | Potency, µM (highest dose often 114 µM), actives largely listed as inhibitors | Q14191; also: nearly all actives have a fitted effect of over 55% in size
#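 Primary qHTS, 1536-well format. 20 nM WRN + compound, 15 min RT; start with 100 nM forked fluorophore/quencher duplex, 2 mM ATP (final); kinetic read ex 525/em 598 nm.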
# POLH inh – DNA polymerase eta (human) inhibition; Q9Y253; recombinant Pol eta, fluorescent DNA replication assay; Potency, µM (top dose mostly 114 µM), actives largely listed as inhibitors; 390,000 tested, 1.2% active
#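 Pol eta (10 nM) was preincubated with compounds for 15 min at room temperature, after which fluorescent replication substrate (50 nM final) was added to start the reaction. Fluorescence was read kinetically at 0 and 10 min.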
# POLK inh – inhibitors of human DNA polymerase kappa; Potency, µM (highest dose often 107 µM), most hits filed as inhibitors; purified Pol kappa, fluorescent DNA synthesis assay, 10 min; 400,000 tested, 0.53% active; Q9UBT6; AID 588579
# Target sequence (Q9UBT6 whole entry, looked up): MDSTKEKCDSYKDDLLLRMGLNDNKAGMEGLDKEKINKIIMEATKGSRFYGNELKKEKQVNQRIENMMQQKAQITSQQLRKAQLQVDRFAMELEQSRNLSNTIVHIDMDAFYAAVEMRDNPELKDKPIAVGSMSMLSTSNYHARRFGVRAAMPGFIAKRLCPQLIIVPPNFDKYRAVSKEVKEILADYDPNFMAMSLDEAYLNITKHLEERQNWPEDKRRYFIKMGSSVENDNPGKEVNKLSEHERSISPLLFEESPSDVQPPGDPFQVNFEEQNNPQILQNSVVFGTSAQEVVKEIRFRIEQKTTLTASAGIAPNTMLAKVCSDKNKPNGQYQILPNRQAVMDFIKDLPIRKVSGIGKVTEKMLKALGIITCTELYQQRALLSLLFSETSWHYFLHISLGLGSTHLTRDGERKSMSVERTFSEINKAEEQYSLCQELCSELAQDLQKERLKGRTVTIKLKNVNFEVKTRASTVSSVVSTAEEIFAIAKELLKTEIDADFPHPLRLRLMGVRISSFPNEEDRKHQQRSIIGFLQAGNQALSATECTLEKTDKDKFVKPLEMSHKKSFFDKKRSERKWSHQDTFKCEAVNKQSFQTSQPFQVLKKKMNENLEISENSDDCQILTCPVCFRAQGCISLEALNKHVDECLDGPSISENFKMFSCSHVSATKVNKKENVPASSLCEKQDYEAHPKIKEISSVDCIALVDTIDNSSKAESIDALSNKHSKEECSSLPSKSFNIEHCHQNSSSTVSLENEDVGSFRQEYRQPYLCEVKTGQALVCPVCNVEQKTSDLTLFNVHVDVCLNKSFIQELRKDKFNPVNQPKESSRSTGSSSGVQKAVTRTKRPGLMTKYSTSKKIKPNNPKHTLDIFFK
#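 First, compounds were pin-transferred onto 10 nM Pol kappa. After 15 min at room temperature, substrate was added to 50 nM final. Fluorescence was then measured kinetically at 0 and 10 min.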
# POLB inh – inhibitors of human DNA polymerase beta; Pol beta primer extension/strand displacement, fluorescence kinetic; Potency, µM (top dose mostly 114 µM), hits mostly inhibitors; 340,000 tested, 1.3% active
#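 Enzyme-only controls used 10 nM Pol beta; buffer lacking enzyme served as negative control. Compound preincubated 15 min, then 50 nM substrate added; 0 and 10 min reads at room temperature.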
# PI5P4Ka inh – PI5P4K alpha (human) kinase inhibition; P48426; PI5P4Kalpha enzyme, ADP-Glo luminescence, 60 min; hits give low values; max response, %; 330,000 tested, 1.2% active; active = max response of -50% or lower; inconclusive = between -30% and -50%; inactive = -30% or higher; also: value at the top dose of about 77 µM
#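 Compounds were pin-transferred onto PI5P4Kalpha and substrate in HEPES pH 7.4 buffer with EGTA, CHAPS and 5% DMSO. ATP (5 microM final) started the reaction, which ran 60 minutes at room temperature before ADP-Glo detection.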
# A number is an active result; 0 = inactive; ? = inconclusive; - = no result given; [ ] = remark or other dose. Shown are actives, neighbours in structure and some others; about 2.8% of the full set was active somewhere. Unless noted, calls follow the shape of the dose curve; as a rule, active = well fitted curve in the direction sought with a large enough effect; inconclusive = small, poorly fitted or top-dose-only effect, or another doubt; inactive = no such curve, though single readings can be large; an effect the other way counts as inactive or inconclusive.
SMILES,Pol iota inh,WRN inhibitor,POLH inh,POLK inh,POLB inh,PI5P4Ka inh
Cc1ccc(N2CCN(C(=O)c3c(C)oc4ncn(CC(C)C)c(=O)c34)CC2)c(C)c1,0,-,0,0,0,-
Cc1ccc(NC(=O)Cn2nnc(C(=O)NCCc3ccccc3)c2N)c(C)c1,?,0,?,0,0,0
CCOc1ccc(CCNC(=O)c2cc3c(s2)-c2ccccc2OC3)cc1OCC,?,-,0,0,32µM,-
CC(=O)c1ccc(NC(=O)c2ccc3c(c2)C(=O)N(c2ccccn2)C3=O)cc1,0,0,0,0,0,0
Cc1cc(C)c2oc(-c3ccc(C)c(NC(=O)/C=C/c4ccco4)c3)nc2c1,22µM,-,?,0,?,-
CC(=O)c1c(C)oc2ccc(NS(=O)(=O)c3ccc(F)cc3C)cc12,0,0,0,0,0,0
O=C1NC(=S)CN1c1ccccc1,?,0,0,0,0,-59
COc1ccccc1NC(=O)c1ccc2nc(C)c(C)nc2c1,0,0,0,0,0,0
COc1ccccc1Nc1nn2c(=O)c3ccc(C(=O)NCCCOC(C)C)cc3nc2s1,?,-,?,0,45µM,-
O=C(NCCc1cn2ccccc2n1)c1cc(COc2ccc3ncccc3c2)on1,0,0,0,0,40µM,0
COC(=O)c1ccc(C(=O)Nc2ccc3nc(-c4cccnc4)[nH]c3c2)cc1,0,0,0,0,0,0
C=CCn1c(SCc2cc(=O)n3ccsc3n2)nc2sc(C)c(C)c2c1=O,31.6µM,0,?,0,50.1µM,-
CCOc1cc2c(C#N)c(N3CCCC3)nc(N)c2c(N)n1,0,0,0,0,-,0
CCN(CC(=O)Nc1ccc(NC(C)=O)cc1)C(=O)c1cccc(-n2cccc2)c1,56µM,0,?,0,-,0
CC1CCN(S(=O)(=O)c2ccc(NC(=O)C3CSC4(C)CCC(=O)N34)cc2)CC1 (stereo unspecified),?,0[11.6 µM],20µM,0,-,0
CCOP(=O)(OCC)C(C#N)=C1SCN(c2ccccc2)CS1,?,0,39.8µM,0,-,?
CCCN=C1N(CC)C[C@@H]2[C@@H]3C(=O)N(Cc4ccccc4)C(=O)[C@@H]3[C@](Cc3ccccc3)(C(=O)OC)N12,0,0,0,?,-,0
Cc1c(C(=O)O)oc2c1-c1nn(Cc3ccc(Cl)cc3)cc1CC2,?,-,-,0,25µM,-
CCN(CC)C(CNS(=O)(=O)c1ccc(Cl)cc1)c1ccccc1 (stereo unspecified),0,0,0,0,0,0
Cc1ccc(/C=N/n2c(-c3ccccc3)n[nH]c2=S)cc1,0,0,0,0,0,0
CNc1ccc(Br)cc(C(=O)/C=C/c2cccc(OC)c2)c1=O,?,0,16µM,?,0,0
Fc1cccc(CSc2nc3ncc(Cl)cc3[nH]2)c1,70.8µM,0[11.6 µM],0,0,35.5µM,0
CC[N+]1(C)CCC(O)(/C=C/c2ccccc2)C(C(=O)/C=C/c2ccccc2)C1 (stereo unspecified),?,11.2µM,?,0,-,0
COc1cc(C(=O)Nc2ccc(OCc3cc(=O)n4cccc(C)c4n3)cc2)cc(OC)c1OC,0,-,0,0,0,-
CCc1cccc(NC(=O)CSc2nc3ccsc3c(=O)n2CC)c1,0,-,0,0,0,-
SMILES,Pol iota inh,WRN inhibitor,POLH inh,POLK inh,POLB inh,PI5P4Ka inh
O=c1cc(-c2ccccc2)oc2c1ccc1ccccc12,-,-,-,0[19.4 µM],-,-
COc1cc(OC)cc(C(=O)N2CCN(C(=O)COc3ccc4ccccc4c3)CC2)c1,71µM,0,0,0,0,-
COCCCN1CN=C(Nc2nc3ccccc3o2)NC1,0,0,0,0,0,0
CCOc1cc(C(c2c(C)[nH][nH]c2=O)c2c(C)[nH][nH]c2=O)cc([N+](=O)[O-])c1O,?,0[11.6 µM],0,0,0,0
CN(C)CC(C(=O)c1ccccc1)c1ccccc1 (stereo unspecified),32µM,?,0,0,0,0
Cc1c(NS(=O)(=O)c2ccccc2)cc(C(C)C)c(O)c1S(=O)(=O)c1ccc(Cl)cc1,0,-,0,0,0,-
Cc1sc2nc(CSC(C)C(=O)Nc3cc(S(C)(=O)=O)ccc3Cl)[nH]c(=O)c2c1C (stereo unspecified),?,0[11.6 µM],31.6µM,?,-,?
Cc1ncc(CN2CCCC(C(=O)Nc3ccc(-c4cccc(F)c4)cc3)C2)n1C (stereo unspecified),0,0,0,0,0,0
Cc1c(C(=O)NN2CCCCC2)nn(-c2ccc(Cl)cc2Cl)c1-c1ccc(Cl)cc1,-,-,-,0,-,-
C=C1C=C(C(F)F)n2ncc(C(=O)Nc3cccc(CC)c3)c2N1,0,-,-,0,-,-
N#Cc1ccc(/C=C2\CCCCn3c2nc2cc(C(=O)O)ccc2c3=O)cc1,0,0,0,0,?,-53
O=C(/C=C/c1ccc(Cl)cc1)c1cccnc1,?,?,0,0,0,0
CCc1ccccc1NC(=O)Nc1ccc2c(c1)N(CC)C(=O)c1ccccc1S2,0,-,0,0,0,-
N#C/C(=C/c1ccc(-c2cccc([N+](=O)[O-])c2)o1)C(=O)Nc1nc(-c2cccs2)cs1,?,0,0,0,-,-62
Cc1ccc2[nH]c3nc(N/N=C/c4cccc(O)c4)nnc3c2c1,?,0,0,0,5µM,0
CCOc1ccc(CC(=O)N/N=C/c2sccc2C)cc1,0,0,0,0,0,0
CCCNC(=O)C1(C)CCCN(C(=O)c2ccc3snnc3c2)C1 (stereo unspecified),-,0,-,-,-,0
O=C1NN(c2ccc(F)cc2)C(=O)/C1=C/c1cccs1,0,0,0,0,0,0
CCOC(=O)C1=C(C)N=C2SC(C(=O)OC)=CC(=O)N2C1c1ccc(OC)cc1 (stereo unspecified),89µM,0[11.6 µM],0,0,0,0
O=c1c2ccccc2nc2c3ccccc3c(NCCN3CCOCC3)nn12,-,-,-,-,40µM,-
O=C(Cn1sc2ccccc2c1=O)Nc1ccc(Br)cc1,-,0,0,-,-,-83
COC(=O)CC1Sc2ccccc2NC1=O (stereo unspecified),0,0,0,0,0,0
O=C(CBr)c1ccc(Oc2ccc(C(=O)C[n+]3cccc(Br)c3)cc2)cc1,79µM,-,-,0,-,-
Cc1c2ccccc2nc2c(F)c(NCCO)c(F)c(F)c12,?,?,?,79µM,?,?
Cc1cc(C)n2cc(CSCc3ccco3)nc2n1,?,?,?,0,0,0
